This passage reports inhibition results from ChEMBL document CHEMBL1961873, “Compounds: GSK PKIS; Assays: Nanosyn kinase panel” (2012).

Assay [1] deals with T1, Serine/threonine-protein kinase D2 (Homo sapiens) (UniProt Q9BZL6).
T1 sequence (whole entry): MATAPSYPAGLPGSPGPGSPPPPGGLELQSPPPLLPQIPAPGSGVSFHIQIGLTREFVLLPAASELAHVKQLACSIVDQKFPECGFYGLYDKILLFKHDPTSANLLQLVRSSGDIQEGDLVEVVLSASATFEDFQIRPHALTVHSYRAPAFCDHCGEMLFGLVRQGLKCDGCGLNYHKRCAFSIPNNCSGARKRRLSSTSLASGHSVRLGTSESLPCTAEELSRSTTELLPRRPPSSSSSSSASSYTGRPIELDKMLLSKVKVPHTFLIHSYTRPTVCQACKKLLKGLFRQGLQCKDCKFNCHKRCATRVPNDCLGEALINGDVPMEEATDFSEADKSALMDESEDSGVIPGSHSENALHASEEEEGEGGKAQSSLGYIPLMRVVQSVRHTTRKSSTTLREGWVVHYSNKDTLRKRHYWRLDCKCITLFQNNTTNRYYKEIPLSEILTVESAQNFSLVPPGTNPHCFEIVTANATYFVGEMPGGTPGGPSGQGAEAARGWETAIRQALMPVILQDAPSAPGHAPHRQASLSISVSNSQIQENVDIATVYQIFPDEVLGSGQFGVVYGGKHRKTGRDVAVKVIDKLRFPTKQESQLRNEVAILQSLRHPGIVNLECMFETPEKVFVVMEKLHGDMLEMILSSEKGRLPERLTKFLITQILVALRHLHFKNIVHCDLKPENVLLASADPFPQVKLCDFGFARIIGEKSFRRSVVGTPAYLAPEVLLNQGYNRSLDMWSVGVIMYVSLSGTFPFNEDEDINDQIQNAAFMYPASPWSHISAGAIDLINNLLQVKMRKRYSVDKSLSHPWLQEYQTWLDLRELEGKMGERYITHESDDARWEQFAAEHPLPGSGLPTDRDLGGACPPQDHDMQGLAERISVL
The conditions noted are these: at 1 µM.

In assay [2] the target is T2, Serine/threonine-protein kinase D3 (Homo sapiens) (UniProt O94806).
T2 sequence (whole entry): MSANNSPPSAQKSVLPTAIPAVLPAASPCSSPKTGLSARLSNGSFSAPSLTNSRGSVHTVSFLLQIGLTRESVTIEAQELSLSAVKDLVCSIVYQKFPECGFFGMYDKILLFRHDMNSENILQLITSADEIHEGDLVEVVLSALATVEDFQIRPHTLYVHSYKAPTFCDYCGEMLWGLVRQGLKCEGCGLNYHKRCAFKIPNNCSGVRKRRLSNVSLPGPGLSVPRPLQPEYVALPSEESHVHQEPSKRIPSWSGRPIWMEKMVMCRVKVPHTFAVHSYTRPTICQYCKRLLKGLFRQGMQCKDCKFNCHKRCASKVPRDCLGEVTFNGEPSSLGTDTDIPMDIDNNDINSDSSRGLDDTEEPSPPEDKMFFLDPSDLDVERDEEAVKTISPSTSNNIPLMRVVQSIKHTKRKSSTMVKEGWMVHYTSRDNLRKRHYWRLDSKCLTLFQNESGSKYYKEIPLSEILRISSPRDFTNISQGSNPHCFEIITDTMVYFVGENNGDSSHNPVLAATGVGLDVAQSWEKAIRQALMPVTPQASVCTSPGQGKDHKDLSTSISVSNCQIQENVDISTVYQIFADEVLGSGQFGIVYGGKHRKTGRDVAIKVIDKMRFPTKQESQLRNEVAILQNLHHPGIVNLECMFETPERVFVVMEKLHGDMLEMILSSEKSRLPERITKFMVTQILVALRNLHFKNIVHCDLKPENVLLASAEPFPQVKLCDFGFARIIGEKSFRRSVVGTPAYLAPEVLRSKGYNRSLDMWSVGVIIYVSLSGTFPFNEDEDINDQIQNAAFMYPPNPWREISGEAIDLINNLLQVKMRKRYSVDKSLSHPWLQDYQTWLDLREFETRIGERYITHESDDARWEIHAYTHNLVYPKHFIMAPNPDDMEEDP
Conditions: at 0.1 µM.

Assay [3] has as its target T2, Serine/threonine-protein kinase D3 (Homo sapiens). The conditions noted are these: at 1 µM.
The target of assay [4] is T3, cGMP-dependent protein kinase 1 (Homo sapiens) (UniProt Q13976).
T3 sequence (whole entry): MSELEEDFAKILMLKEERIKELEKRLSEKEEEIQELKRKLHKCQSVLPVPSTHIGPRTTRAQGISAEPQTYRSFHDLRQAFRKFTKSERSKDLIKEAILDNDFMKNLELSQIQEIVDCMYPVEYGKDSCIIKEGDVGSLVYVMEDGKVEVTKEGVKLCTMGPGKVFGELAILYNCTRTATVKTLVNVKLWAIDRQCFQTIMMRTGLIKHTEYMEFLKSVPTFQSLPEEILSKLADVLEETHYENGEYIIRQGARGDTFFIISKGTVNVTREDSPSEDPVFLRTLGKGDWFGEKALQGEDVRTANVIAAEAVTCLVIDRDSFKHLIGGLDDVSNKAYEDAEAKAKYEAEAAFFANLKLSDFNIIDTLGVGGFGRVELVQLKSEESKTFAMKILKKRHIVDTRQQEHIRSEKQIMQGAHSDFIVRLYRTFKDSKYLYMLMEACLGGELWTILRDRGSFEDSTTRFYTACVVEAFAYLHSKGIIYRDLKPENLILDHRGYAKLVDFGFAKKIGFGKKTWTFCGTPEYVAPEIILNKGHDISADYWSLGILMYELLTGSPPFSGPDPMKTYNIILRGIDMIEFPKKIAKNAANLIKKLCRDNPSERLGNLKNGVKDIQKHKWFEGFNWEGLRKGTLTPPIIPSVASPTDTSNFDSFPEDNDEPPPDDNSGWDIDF
The conditions noted are these: at 0.1 µM.

Assay [5] deals with T3, cGMP-dependent protein kinase 1 (Homo sapiens). The conditions noted are these: at 1 µM.
Assay [6] concerns the target T4, cGMP-dependent protein kinase 2 (Homo sapiens) (UniProt Q13237).
T4 sequence (whole entry): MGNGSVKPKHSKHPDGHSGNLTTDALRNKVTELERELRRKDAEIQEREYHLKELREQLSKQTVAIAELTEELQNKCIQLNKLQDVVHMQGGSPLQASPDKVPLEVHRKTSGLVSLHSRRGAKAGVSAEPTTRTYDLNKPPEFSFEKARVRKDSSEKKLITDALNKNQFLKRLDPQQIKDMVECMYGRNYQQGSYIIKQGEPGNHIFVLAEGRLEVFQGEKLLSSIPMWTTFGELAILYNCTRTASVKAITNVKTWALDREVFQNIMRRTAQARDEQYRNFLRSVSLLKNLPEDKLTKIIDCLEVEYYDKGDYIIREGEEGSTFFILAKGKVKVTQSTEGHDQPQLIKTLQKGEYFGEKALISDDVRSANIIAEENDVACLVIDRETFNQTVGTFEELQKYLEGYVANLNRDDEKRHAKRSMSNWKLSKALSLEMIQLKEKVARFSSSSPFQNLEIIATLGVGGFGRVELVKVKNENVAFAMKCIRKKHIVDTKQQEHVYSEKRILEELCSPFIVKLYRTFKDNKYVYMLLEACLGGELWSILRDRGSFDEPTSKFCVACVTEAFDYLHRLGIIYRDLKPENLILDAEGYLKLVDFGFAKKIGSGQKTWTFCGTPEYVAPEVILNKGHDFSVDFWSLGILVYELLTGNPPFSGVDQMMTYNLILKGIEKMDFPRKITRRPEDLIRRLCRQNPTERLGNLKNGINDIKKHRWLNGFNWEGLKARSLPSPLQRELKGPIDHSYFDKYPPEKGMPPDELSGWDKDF
The conditions noted are these: at 0.1 µM.

In assay [7] the target is T4, cGMP-dependent protein kinase 2 (Homo sapiens). The conditions noted are these: at 1 µM.
Assay [8] deals with T5, cAMP-dependent protein kinase catalytic subunit PRKX (Homo sapiens) (UniProt P51817).
T5 sequence (whole entry): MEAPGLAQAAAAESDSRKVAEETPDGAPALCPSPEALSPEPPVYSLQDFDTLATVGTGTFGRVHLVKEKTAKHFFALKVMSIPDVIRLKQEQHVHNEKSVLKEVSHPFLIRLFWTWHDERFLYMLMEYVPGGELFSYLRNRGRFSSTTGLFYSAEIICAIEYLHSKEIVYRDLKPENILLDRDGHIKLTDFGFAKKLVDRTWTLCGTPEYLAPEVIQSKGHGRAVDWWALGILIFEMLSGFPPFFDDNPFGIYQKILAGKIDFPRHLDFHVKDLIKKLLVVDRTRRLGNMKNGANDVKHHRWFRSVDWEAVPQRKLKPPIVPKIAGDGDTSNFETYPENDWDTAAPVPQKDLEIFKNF
Conditions: at 0.1 µM.

Assay [9] concerns the target T5, cAMP-dependent protein kinase catalytic subunit PRKX (Homo sapiens). The conditions noted are these: at 1 µM.
Assay [10] addresses Rho-associated protein kinase 1 (Homo sapiens) (UniProt Q13464). The conditions noted are these: at 0.1 µM.

Chain of Rho-associated protein kinase 1 (Homo sapiens) (Q13464 2-1354 limits assumed): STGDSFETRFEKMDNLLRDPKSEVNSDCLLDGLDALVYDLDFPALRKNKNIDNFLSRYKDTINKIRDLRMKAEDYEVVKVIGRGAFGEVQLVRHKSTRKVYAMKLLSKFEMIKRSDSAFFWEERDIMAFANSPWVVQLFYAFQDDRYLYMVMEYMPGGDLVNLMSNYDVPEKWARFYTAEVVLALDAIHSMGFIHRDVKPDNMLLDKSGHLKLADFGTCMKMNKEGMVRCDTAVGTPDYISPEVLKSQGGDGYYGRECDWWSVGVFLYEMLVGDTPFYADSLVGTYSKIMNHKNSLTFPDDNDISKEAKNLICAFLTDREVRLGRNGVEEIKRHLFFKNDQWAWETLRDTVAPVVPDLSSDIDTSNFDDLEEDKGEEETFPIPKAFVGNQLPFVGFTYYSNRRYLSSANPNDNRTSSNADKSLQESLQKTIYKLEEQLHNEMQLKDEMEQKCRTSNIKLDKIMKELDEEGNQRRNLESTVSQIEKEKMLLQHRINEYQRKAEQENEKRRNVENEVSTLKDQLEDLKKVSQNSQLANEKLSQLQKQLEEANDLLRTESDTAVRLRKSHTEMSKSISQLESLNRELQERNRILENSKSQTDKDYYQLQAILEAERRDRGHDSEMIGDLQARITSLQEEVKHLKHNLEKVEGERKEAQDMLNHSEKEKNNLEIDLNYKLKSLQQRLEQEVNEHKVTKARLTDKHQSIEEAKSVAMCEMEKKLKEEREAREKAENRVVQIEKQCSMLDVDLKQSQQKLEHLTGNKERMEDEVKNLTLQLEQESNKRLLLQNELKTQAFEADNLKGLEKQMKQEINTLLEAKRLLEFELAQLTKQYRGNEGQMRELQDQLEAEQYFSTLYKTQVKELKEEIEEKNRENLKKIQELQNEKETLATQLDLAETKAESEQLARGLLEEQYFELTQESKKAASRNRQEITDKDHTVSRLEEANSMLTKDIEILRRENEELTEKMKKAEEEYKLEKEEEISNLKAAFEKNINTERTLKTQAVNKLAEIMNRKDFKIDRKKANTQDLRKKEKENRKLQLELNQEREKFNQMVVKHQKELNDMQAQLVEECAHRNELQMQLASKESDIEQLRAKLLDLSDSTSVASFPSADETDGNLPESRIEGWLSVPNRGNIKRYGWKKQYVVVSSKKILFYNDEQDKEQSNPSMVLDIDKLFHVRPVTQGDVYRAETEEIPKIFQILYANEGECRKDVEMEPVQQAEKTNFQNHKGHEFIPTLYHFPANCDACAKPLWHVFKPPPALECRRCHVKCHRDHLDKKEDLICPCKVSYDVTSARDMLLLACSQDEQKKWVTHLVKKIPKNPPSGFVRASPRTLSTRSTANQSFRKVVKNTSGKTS

One may read the inhibition as the relative decrease from the control value, in per cent. Turning to `[O-][S+]1CCN(Cc2ccc(-c3ccc4ncnc(Nc5ccc(OCc6cccc(F)c6)c(Cl)c5)c4c3)o2)CC1`, the inhibition amounted to 6.63% in assay [1]; 4.66% in assay [2]; 6.53% in assay [3]; 3.87% in assay [4]; 3.85% in assay [5]; 3.53% in [6]. Also, the inhibition in [7] came out at 5.63%; in assay [8] it was 2.88%; in [9], 2.98%; in assay [10], 2.1%.
`Fc1ccc(-c2cc(-c3c[nH]nc3-c3ccccn3)ccn2)cc1`: the inhibition in assay [1] came to 32.4%; in assay [2] it was 6.2%; in assay [3], 20.5%; in [4], 1.49%; in [5], 4.77%; in assay [6], 1.37%. Further, the inhibition in assay [7] was 2.9%; in assay [8], 1.98%; in assay [9], 5.03%; in assay [10] it was -0.11%.
In the case of `c1ccc(-c2nc3n(c2-c2ccc4c(c2)OCO4)CCC3)nc1`, the inhibition was 4.47% in assay [1]; 2.58% in assay [2]; 5.25% in assay [3]; 2.47% in assay [4]; 2.75% in assay [5]; 1.67% in [6]. Moreover, the inhibition is 2.85% in assay [7], 0.87% in assay [8], 3.61% in assay [9] and 3.64% in assay [10].
For the compound `Nc1ncc(-c2cccc(S(N)(=O)=O)c2)c2scc(-c3ccc(F)c(Cl)c3)c12`, the inhibition in assay [1] is 43.8%; in assay [2], 6.03%; in assay [3], 33.1%; in [4], 1.07%; in [5] it was -0.14%; in assay [6], 2.34%. For the same compound, the inhibition in [7] amounted to 1.46%; in [8], 1.86%; in assay [9], 1.14%; in assay [10], 1.03%.
For `CCN(CC)S(=O)(=O)c1ccc(OC)c(Nc2ncc(-c3ccccc3)o2)c1`, the inhibition in [1] is 1.51%; in assay [2] it was -0.55%; in assay [3], 0.06%; in [4], 0.75%; in assay [5], 0.61%; in assay [6] it was 0.25%. Further, the inhibition came out at 0.95% in assay [7], 0.38% in [8], 0.62% in [9] and 0.86% in assay [10].
For the compound `COc1cccc(-n2ncc3c(N/N=C/c4ccc(F)cc4)ncnc32)c1`, the inhibition was 3.35% in assay [1]; 4.25% in [2]; 4.06% in assay [3]; 1.9% in assay [4]; 4.15% in [5]; 2.19% in assay [6]. Further, the inhibition in assay [7] came out at 2.67%; in assay [8], 2.4%; in assay [9], 4.79%; in assay [10], 1%.
Consider `CC(C)(CO)CNC(=O)c1ccc2c(c1)/C(=N/Nc1ccc(S(N)(=O)=O)cc1)C(=O)N2`, for which the inhibition was 11.8% in assay [1]; 0.07% in assay [2]; 9.82% in assay [3]; 0.66% in assay [4]; 11.8% in [5]; 2.6% in assay [6]. In addition, the inhibition in assay [7] was determined as 22%; in assay [8] it was 0.91%; in assay [9] it was 3.07%; in [10] it was 0.33%.
On to `Cc1ccc2c(-c3ccnc(Nc4ccccc4)n3)c(-c3ccc(F)cc3)nn2n1`, for which the inhibition is 87% in assay [1]; 18.6% in assay [2]; 80.7% in assay [3]; 1.32% in assay [4]; 2.92% in [5]; 3.01% in assay [6]. Also, the inhibition in assay [7] is 2.49%; in assay [8], 1.83%; in [9] it was -0.36%; in assay [10], 1.01%.
For `COc1ccc(-c2nn3ncccc3c2-c2ccnc(Nc3ccc4c(c3)OCCO4)n2)cc1`, the inhibition in [1] is 9.73%; in assay [2], 2.09%; in assay [3] it was 8.59%; in assay [4] it was -0.47%; in [5], -2.7%; in [6], 0.2%. The inhibition was -1.06% in assay [7], 0.59% in [8], -0.08% in assay [9] and 0.43% in assay [10].
